In ChEMBL document CHEMBL4513216, “Probing the Open Global Health Chemical Diversity Library for Multistage-Active Starting Points for Next-Generation Antimalarials” (ACS Infect Dis, 2020):
Out of some 68,000 compounds screened, about 2,700 (4%) showed an effect of 50% or more. For the sample, strong results were picked, then their nearest neighbours and some compounds at random.

System: Plasmodium berghei
Assay: Screen against P. berghei liver stage (PbLuc), transformed with Luciferase, at 2uM
Type: functional, HepG2
Conditions: tested at 2 uM

SMILES | INHIBITION
Cc1n[nH]c2c1C(c1ccncc1)SCC(=O)N2 (stereo unspecified) | 19.08%
COc1ccc(CN2CC[C@H](O)[C@@H]2Cc2cnn(C)c2)cc1 | -10.92%
Cc1ccc2[nH]c(C(=O)NCCCn3ccnn3)c(C)c2c1 | 22.39%
CCOCc1cncc2c1CCN(S(=O)(=O)c1ccccc1)C2 | -18.7%
CC1CCN(C(=O)CSCCN2CCOCC2)CC1 | 8.64%
CCO[C@@H]1CCN(C(=O)N(C)C)[C@@H]1Cc1cnn(C)c1 | 63.84%
Cc1nc(C2CCCN2CCCc2nc3ccccc3o2)no1 (stereo unspecified) | 17.19%
CC(C)(C)CCNc1nccc(-c2c[nH][nH]c2=O)n1 | 22.5%
N#CCCCOc1cccc(CN2CCCC2c2ccc[nH]2)c1 (stereo unspecified) | -61.99%
CCc1n[nH]c(C2CN(C(=O)Cc3ccc(C)nc3)CCO2)n1 (stereo unspecified) | 36.48%
CO[C@H]1CCN(C(=O)c2ccsc2)[C@@H]2CN(CC3CC3)C[C@H]12 | -1.45%
CCC(CO)NCc1ccc(-c2ccccc2)o1 (stereo unspecified) | 12.02%
O=C1C[C@H]2[C@@H](CCN2C(=O)Cc2ccsc2)N1Cc1cccnc1 | 52.91%
Cc1ccc(OC(C)CNC(=O)c2c[nH]nn2)cc1 (stereo unspecified) | -9.5%
Cc1ccc(-c2noc(CN3CCCC(Cn4cncn4)C3)n2)cc1 (stereo unspecified) | -35.33%
O=S(=O)(NCC1(c2cccs2)CCOCC1)c1cccnc1 | -0.59%
CC1CCN(Cc2cnc(S(=O)(=O)CC3CC3)n2CC2CCCO2)CC1 (stereo unspecified) | -14.32%
CCN1CC2(CCC1=O)CCN(CCc1nccn1C)CC2 | 25.65%
COCCN1CCN(c2cccc(C)n2)Cc2ccc(C)nc21 | -21.77%
O=C(c1ccc(F)c(Cl)c1)N1C[C@H]2CC[C@@H](C1)N(Cc1ccccc1)C2 | -38.33%
Cc1cc(C(=O)NCc2cnn(C)c2C)nc(N2CCCCCC2)n1 | -5.59%
OCC1CCCN1c1cc(NCc2cc3ccccc3o2)ncn1 (stereo unspecified) | -15.36%

SMILES | INHIBITION
Cc1ccc(NC(=O)CN2CCOCC2)c(F)c1 | -1.29%
O=C1CC(c2ccncc2)C2(CCN(Cc3cccnc3)CC2)N1 (stereo unspecified) | -4.26%
Cc1ccc(-c2noc(CN3CCc4cncnc4C3)n2)cc1 | -49.27%
O=S(=O)(c1ccccc1)N1C[C@@H]2COC[C@]2(CN2CCOCC2)C1 | 29.19%
CN(Cc1nc(C2CC2)no1)C1CCS(=O)(=O)C1 (stereo unspecified) | 31.27%
COc1cc2[nH]c(=O)c(CN3CCC[C@H]3CO)cc2c(OC)c1OC | 63.1%
COc1cc(CCC(=O)N2CCC(c3cnccn3)CC2)on1 | -56.97%
Cc1cc(C)c(C)c(OCCCNC(=O)NC(C)c2nncn2C)c1 (stereo unspecified) | 38.97%
CCCc1nc(CNC2(c3nccs3)CCCC2)cs1 | 58.68%
CCc1noc(CN(CC)C(=O)CC2C(=O)NCCN2CC=C(C)C)n1 (stereo unspecified) | 3.66%
CC[C@@H]1N(Cc2ccc(F)cc2)CCC[C@]12CCC(=O)N2C | 25.46%
CCc1nnc2n1CCN(C(=O)CN(C)Cc1ccccc1)C2 | -34.45%
Cc1cc(=O)n(C)cc1NC(=O)CC1CCC1 | -54.44%
CNc1nc(C2CCCN(C(=O)C(C)(C)OC)C2)nc2c1CN(C)CC2 (stereo unspecified) | -11.02%
O=C1C(Sc2nnnn2C2CC2)CCN1c1ccccc1F (stereo unspecified) | 21.82%
O=C(CS(=O)(=O)C1CCCC1)NC1CCCc2cc(OC(F)F)ccc21 (stereo unspecified) | 14.88%
OCC1(Cc2ccc(F)cc2F)CCCN(Cc2ccncc2)C1 (stereo unspecified) | 61.48%
Cc1cnn(CC2CCCN2CC(=O)N(C)CCC#N)c1 (stereo unspecified) | -31.3%
O=C(c1cc(=O)n(-c2ccccc2)[nH]1)N1CCOCC(O)C1 (stereo unspecified) | 4.12%
CCc1ccc(C2CC(=O)Nc3c2c(=O)[nH]n3C(C)C)cc1 (stereo unspecified) | -9.13%
CNC(=O)c1ccccc1NCc1ncnn1C | 54.03%
CCCN(CC(=O)OC)C(=O)c1sc(C)nc1C | -1.29%

SMILES | INHIBITION
Cc1cccnc1CN1CC[C@@](C)(O)[C@H](Oc2ccccc2)C1 | 37.4%
Cc1ccc(CNC(=O)NC2CCCN(c3ncccn3)C2)n1C (stereo unspecified) | 30.83%
CCn1ccnc1CNCC(c1ccc(C)s1)N1CCOCC1 (stereo unspecified) | 76.65%
COC[C@]1(O)CCN(Cc2cnc(N3CCOCC3)nc2)CC1(C)C | 52.31%
Cc1noc(C)c1C(=O)N1CCCCC1c1cc(C)n2ccnc2n1 (stereo unspecified) | 36.98%
COCC(=O)N[C@H]1C[C@@H](Cc2cc(CN3CCOCC3)on2)C1(C)C | 19.39%
CC(C(=O)N1CCN(c2ccccc2)CC1)n1cc(Br)cn1 (stereo unspecified) | -34.08%
Cc1cc(C)c(CNC(=O)N(C)Cc2cccc(F)c2)c(=O)[nH]1 | -9.17%
CC(C)(C)OC(=O)NCC1CCCCN1Cc1ccccn1 (stereo unspecified) | -43.28%
Clc1cnccc1N1CCCOCC1 | -149.33%
COc1ncccc1CNC(=O)c1csc(Br)c1 | -12.08%
O=C(c1cnccn1)N1CC[C@H]2[C@H]1CCN2S(=O)(=O)C1CC1 | -17.44%
Cn1cccc1C(=O)NC[C@H]1C[C@@H]2CN(C(=O)c3ccco3)C[C@@H]2O1 | 6.8%
Cc1ccnn1CCC(=O)N1CCC(c2cnccn2)CC1 | 55.74%
Cn1c(CN2CCOC[C@H]2c2nc(C(C)(C)C)co2)nc2ccccc21 | -39.35%
Cn1cncc1CN1C[C@@H]2OCCN(c3ncccn3)[C@@H]2C1 | 25.02%
COc1cc(C2SCC(=O)Nc3n[nH]cc32)cc(OC)c1O (stereo unspecified) | -33.37%
O=C(c1nc2c(o1)CN(CC1CCC1)C2)N1CCCC1 | 12.68%
Cc1ccc(CN2CCCC3(CCCCN3S(C)(=O)=O)C2)s1 (stereo unspecified) | -40.37%
CC(C)n1cc(C(=O)N2CCC(n3cc(C(C)(C)C)nn3)CC2)cn1 | 22.39%
CC[C@@H](CO)NC(=O)c1coc(COc2ccc(OC)cc2)n1 | 53.26%
COc1ncc(NCc2ccc(C#N)cc2)cc1C(N)=O | 63.31%

SMILES | INHIBITION
O=C1N(c2cccnc2)CCC12CCCN(Cc1ccoc1)C2 (stereo unspecified) | 16.39%
Cc1ccc(CN2CCc3nnc(CN4CCCC4=O)n3CC2)o1 | 47.97%
Cc1csc(C2(NCc3csc(C4CC4)n3)CCCC2)n1 | -9.69%
COc1cc(C)c(CN2CCC3(CC2)C(C(=O)O)CC(=O)N3C)cc1C (stereo unspecified) | 1.82%
O=C(c1ccsc1)N1CCO[C@@H]2CN(Cc3cccs3)C[C@@H]2C1 | 78.93%
CCn1cnnc1CNC(=O)N(C)Cc1cccc(OC(F)F)c1 | 64.16%
CC(C)(C)CCN1CCN(c2snc(Cl)c2C#N)CC1 | 58.29%
O=C(NCc1ccccc1)[C@H]1C[C@H]2CN(S(=O)(=O)C3CC3)C[C@@H]1O2 | 14.94%
CN(Cc1ccccn1)C(=O)C(c1ccccc1)N1CCSCC1 (stereo unspecified) | 19.48%
CC(=O)NC(C)(C)c1noc(C2(C#N)CCCCC2)n1 | 22.41%
CCCc1cc(N(CCOC)CC(F)F)n2ncnc2n1 | 55.18%
CC(NC(=O)N1CCCN(CC(F)F)CC1)c1ccco1 (stereo unspecified) | 1.06%
Cc1ccc(C(CNCc2ncc[nH]2)N2CCOCC2)s1 (stereo unspecified) | 6.4%
CC(C)N(C)Cc1cn2c(n1)CN(C(=O)Cc1ccccc1)CC2 | -47.56%
CC(C)Cc1nc(CO)n(-c2ccc3c(c2)OCCO3)n1 | 31.8%
COc1ccc(C(C)CCNC2CCN(c3ccccn3)CC2)cc1 (stereo unspecified) | 3.2%
C[S+]([O-])CCNC(=O)Nc1cc(F)ccc1-n1cccn1 (stereo unspecified) | 58.14%
FC(F)(F)c1ccnc(N2CCCC(N3CCOCC3)C2)c1 (stereo unspecified) | 60.13%
COc1c(C2CCCN2Cc2nnc(C3CC3)n2C)c(C)nn1C (stereo unspecified) | 28.1%
CC(C)c1nccn1C1CCCN(C(=O)c2ccc3c(c2)COC3)C1 (stereo unspecified) | 54.28%
O=C(c1ccccc1)N1CCN(CC2CCOc3ccccc3C2)CC1 (stereo unspecified) | 1.88%
Cc1cc(C)cc(OCCN2CCn3c(C)nnc3C2)c1 | 20.41%

SMILES | INHIBITION
CO[C@H]1CN(C(=O)c2ccc3oc(C)cc3c2)CC[C@@]12CCCO2 | 27.16%
O=C(NC[C@H]1Cn2c(-c3ccccc3)cnc2CO1)C1CC1 | 35.6%
CCS(=O)(=O)N1Cc2c(Cn3ccnc3)nn(C(C)C)c2C1 | 3.72%
COCC1CN(Cc2ccc(C)o2)Cc2nnn(C)c21 (stereo unspecified) | 38.83%
COc1c(CNC2CCOc3ccccc32)c(C)nn1C (stereo unspecified) | 64.08%
Cc1ccc(OCCN(C)S(=O)(=O)c2cnn(C)c2)cc1 | 31.54%
CCOc1ccc(Cl)cc1C1CCCN1 (stereo unspecified) | -27.75%
CNC(=O)C1CCCN(C(=O)OC)C1 (stereo unspecified) | -0.28%
CN(Cc1cccnc1)[C@@H]1CN(C(=O)c2ccno2)[C@@H]2CCCO[C@H]12 | -7.88%
Cc1cc(-c2ccc(=O)n(C3CCN(S(=O)(=O)N(C)C)CC3)n2)c(C)o1 | -34.37%
CCc1n[nH]c(C(=O)NCCn2ccnc2C)c1C | 57.34%
CN1CCc2nc(C3CCCN(S(=O)(=O)N4CCCC4)C3)ncc2C1 (stereo unspecified) | -1.51%
Cc1noc(C)c1S(=O)(=O)NC(=O)COc1ccc2c(c1)CCC2 | 56.78%
NCc1cccc(-c2cccnc2C(=O)NCCCN2CCOCC2)c1 | 3.63%
CCNC(=O)[C@@H]1CCCN1[C@@H](C(=O)NC)c1ccccc1 | -11.34%
Cc1nc(CN2CCCN(C(=O)CCc3ccco3)CC2)cs1 | 11.2%
Cc1noc(C(C)C)c1C(=O)NCCN1CCOCC1 | 32.63%
COc1ncc(C2(O)CCN(Cc3cc(F)ccc3F)CC2)c(OC)n1 | -48.87%
